The values below come from publication PMC7862700, “An all-to-all approach to the identification of sequence-specific readers for epigenetic DNA modifications on cytosine”.

Common to all, as to assay: DAPPL (digital affinity profiling via proximity ligation, sequencing); 10 mM Tris-HCl pH 7.5, 50 mM NaCl, 1 mM DTT, 4% glycerol, room temperature, 30 min; GST-TFs on glutathione beads, 16-mer random dsDNA library, 0.1% formaldehyde crosslink after washing; high values mean tight binding
The target of one assay is T1, FEV (Homo sapiens, UniProt Q99581 1-238).
T1 sequence: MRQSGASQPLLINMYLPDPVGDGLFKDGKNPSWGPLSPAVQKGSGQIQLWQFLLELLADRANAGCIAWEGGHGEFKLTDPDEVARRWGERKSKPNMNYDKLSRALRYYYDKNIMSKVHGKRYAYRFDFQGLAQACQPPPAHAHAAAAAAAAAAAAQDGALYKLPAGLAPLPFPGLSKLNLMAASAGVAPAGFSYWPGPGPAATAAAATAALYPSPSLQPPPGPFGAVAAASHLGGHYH
Particulars: protein: recombinant; tags: N-terminal GST; dsDNA, one strand shown. In short, it runs like this:
(§1)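 Pools were built from human transcription factors expressed in yeast as GST fusions, captured on glutathione beads and DNA-barcoded, along with a tag-only sample. Incubation with 200 nmole of a 16-mer random double-stranded DNA library lasted 30 min at room temperature in Tris/NaCl/DTT/glycerol buffer, and was followed by washing, 0.1% formaldehyde crosslinking, proximity ligation, PCR amplification and Illumina NextSeq500 sequencing. Binding signal is the quotient of each hexamer's read frequency for a factor and its frequency for the tag-only sample.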

For the next assay, the target named is ETV5 (Homo sapiens, UniProt P41161 1-510). Particulars: protein: recombinant; tags: N-terminal GST; dsDNA, one strand shown. In short, it runs like this: as §1
Sequence of ETV5 (P41161 whole entry): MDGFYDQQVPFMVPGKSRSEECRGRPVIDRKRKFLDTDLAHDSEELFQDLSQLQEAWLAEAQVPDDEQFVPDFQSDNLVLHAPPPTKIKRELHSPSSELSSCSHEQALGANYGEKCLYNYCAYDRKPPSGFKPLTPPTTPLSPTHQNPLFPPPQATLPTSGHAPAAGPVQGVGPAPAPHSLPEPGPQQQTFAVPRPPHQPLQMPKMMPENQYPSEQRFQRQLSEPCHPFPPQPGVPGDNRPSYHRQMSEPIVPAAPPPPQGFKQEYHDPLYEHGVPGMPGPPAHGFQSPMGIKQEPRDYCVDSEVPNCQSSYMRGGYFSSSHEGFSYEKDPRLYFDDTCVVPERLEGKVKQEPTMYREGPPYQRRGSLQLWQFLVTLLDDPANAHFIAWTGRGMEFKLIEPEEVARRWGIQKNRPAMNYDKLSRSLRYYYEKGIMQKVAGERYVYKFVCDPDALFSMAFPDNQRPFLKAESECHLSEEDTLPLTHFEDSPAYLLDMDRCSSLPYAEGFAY
For another assay, the target named is HSF1 (Homo sapiens, UniProt Q00613 1-529). Particulars: protein: recombinant; tags: N-terminal GST; chain copies: 3; dsDNA, one strand shown. In a few lines: as §1
Sequence of HSF1 (Q00613 whole entry): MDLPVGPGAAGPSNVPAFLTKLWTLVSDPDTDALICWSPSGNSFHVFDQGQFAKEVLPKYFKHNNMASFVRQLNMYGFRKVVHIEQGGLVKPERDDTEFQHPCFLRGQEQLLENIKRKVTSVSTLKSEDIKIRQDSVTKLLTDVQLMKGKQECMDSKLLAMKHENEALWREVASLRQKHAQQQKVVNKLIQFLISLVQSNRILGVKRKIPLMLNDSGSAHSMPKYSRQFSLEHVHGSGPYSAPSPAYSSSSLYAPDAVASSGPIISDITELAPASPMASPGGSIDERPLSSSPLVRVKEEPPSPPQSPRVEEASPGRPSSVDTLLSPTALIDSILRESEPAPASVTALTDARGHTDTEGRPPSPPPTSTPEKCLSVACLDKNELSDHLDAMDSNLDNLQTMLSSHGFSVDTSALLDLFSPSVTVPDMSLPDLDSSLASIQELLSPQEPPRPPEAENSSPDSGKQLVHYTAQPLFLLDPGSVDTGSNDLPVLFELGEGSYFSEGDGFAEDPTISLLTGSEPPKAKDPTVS
The target of a further assay is T2, SPIC (Homo sapiens, UniProt Q8N5J4 1-248).
T2 sequence: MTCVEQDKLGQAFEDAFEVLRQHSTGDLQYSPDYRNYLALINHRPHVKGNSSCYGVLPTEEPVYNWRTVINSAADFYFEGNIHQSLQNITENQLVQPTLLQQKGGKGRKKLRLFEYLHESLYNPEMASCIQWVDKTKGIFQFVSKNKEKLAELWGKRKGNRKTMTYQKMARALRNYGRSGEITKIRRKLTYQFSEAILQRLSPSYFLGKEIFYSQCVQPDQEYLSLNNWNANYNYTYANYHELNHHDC
Particulars: protein: recombinant; tags: N-terminal GST; dsDNA, one strand shown. In short, it runs like this:
as §1

Another assay deals with ELF4 (Homo sapiens, UniProt Q99607 1-663). Particulars: protein: recombinant; tags: N-terminal GST; dsDNA, one strand shown. In a few lines: as §1
Sequence of ELF4 (Q99607 whole entry): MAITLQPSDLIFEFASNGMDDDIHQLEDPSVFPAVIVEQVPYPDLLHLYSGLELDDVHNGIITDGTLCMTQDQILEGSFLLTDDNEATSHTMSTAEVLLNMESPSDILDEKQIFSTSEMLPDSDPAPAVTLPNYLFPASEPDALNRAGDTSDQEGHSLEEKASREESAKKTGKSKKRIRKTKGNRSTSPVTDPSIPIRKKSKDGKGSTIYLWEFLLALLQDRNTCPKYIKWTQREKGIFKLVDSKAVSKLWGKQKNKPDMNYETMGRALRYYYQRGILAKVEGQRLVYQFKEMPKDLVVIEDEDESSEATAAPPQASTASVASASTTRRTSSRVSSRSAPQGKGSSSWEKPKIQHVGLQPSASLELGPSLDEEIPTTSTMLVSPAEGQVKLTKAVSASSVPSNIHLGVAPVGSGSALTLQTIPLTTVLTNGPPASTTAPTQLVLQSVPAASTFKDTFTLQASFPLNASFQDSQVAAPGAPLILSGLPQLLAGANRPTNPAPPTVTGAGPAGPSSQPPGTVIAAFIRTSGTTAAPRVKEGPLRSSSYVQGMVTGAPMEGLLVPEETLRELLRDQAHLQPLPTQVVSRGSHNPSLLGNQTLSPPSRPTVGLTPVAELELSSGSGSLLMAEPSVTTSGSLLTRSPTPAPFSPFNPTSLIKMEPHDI
Another assay concerns the target T3, ELK4 (Homo sapiens, UniProt P28324-2 1-405).
T3 sequence: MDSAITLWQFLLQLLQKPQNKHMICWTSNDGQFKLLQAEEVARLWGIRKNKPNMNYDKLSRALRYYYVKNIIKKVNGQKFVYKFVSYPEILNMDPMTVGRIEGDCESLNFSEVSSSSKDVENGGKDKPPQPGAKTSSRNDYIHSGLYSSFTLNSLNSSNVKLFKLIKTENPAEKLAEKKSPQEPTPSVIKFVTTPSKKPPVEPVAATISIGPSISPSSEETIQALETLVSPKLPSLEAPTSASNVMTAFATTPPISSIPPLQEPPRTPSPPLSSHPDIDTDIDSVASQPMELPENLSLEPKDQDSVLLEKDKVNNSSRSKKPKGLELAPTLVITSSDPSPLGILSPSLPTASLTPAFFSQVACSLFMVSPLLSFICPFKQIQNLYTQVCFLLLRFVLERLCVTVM
Particulars: protein: recombinant; tags: N-terminal GST; dsDNA, one strand shown. In short, it runs like this: as §1

Another assay addresses T4, ETV2 (Homo sapiens, UniProt O00321 1-342).
T4 sequence: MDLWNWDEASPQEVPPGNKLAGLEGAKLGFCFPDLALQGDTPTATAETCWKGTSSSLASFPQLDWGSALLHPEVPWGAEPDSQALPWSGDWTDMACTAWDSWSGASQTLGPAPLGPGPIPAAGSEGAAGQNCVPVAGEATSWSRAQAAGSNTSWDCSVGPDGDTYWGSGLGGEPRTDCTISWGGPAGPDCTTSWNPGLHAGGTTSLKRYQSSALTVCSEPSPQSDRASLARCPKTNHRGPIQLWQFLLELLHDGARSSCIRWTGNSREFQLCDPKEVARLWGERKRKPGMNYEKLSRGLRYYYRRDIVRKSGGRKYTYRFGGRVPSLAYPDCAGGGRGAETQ
Particulars: protein: recombinant; tags: N-terminal GST; dsDNA, one strand shown. In a few lines:
as §1

For a further assay, the target named is T5, ELF3 (Homo sapiens, UniProt P78545 1-371).
T5 sequence: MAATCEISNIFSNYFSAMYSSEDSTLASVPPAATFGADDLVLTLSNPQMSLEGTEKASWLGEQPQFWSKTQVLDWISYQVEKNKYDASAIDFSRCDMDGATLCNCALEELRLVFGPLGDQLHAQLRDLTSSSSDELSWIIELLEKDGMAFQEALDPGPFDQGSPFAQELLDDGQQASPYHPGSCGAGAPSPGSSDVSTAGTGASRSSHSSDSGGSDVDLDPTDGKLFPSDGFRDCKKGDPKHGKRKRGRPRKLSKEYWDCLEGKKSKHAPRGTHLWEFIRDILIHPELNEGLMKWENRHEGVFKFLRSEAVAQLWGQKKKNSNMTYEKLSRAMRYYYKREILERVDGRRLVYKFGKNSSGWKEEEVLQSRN
Particulars: protein: recombinant; tags: N-terminal GST; dsDNA, one strand shown. In short, it runs like this: as §1

The next assay deals with CRX (Homo sapiens, UniProt O43186 1-299). Particulars: protein: recombinant; tags: N-terminal GST; dsDNA, one strand shown. In a few lines:
as §1

The next assay addresses ETV1 (Homo sapiens, UniProt P50549 1-477). Particulars: protein: recombinant; tags: N-terminal GST; dsDNA, one strand shown. In a few lines: as §1
A further assay has as its target T6, ERF (Homo sapiens, UniProt P50548 1-548).
T6 sequence: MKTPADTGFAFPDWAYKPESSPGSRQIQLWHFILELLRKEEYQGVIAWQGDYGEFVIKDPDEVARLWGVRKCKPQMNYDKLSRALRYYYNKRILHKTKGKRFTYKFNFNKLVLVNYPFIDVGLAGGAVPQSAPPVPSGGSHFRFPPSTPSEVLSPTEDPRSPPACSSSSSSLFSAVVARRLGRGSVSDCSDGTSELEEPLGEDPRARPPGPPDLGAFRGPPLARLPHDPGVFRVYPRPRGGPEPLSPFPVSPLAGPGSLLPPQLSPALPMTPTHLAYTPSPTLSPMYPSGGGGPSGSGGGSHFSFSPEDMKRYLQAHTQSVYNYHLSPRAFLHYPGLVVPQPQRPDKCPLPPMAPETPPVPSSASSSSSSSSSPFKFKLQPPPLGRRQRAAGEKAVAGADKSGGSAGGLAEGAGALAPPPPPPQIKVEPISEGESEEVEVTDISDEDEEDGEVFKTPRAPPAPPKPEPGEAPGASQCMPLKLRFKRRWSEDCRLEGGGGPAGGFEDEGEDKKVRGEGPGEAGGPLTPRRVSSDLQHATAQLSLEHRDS
Particulars: protein: recombinant; tags: N-terminal GST; dsDNA, one strand shown. In a few lines: as §1

In another assay the target is T7, ETV3L (Homo sapiens, UniProt Q6ZN32 1-361).
T7 sequence: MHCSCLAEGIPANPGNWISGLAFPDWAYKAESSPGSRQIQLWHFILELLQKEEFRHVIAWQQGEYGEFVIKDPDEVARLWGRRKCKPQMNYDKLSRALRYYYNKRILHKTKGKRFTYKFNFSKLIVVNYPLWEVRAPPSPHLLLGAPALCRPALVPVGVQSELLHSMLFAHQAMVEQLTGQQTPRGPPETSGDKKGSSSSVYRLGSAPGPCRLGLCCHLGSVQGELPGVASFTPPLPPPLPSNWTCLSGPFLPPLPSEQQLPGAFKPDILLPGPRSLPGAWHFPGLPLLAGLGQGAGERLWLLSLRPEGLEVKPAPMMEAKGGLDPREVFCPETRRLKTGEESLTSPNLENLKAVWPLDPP
Particulars: protein: recombinant; tags: N-terminal GST; dsDNA, one strand shown. In short, it runs like this:
as §1

The target in a further assay is T8, ETS2 (Homo sapiens, UniProt P15036 1-469).
T8 sequence: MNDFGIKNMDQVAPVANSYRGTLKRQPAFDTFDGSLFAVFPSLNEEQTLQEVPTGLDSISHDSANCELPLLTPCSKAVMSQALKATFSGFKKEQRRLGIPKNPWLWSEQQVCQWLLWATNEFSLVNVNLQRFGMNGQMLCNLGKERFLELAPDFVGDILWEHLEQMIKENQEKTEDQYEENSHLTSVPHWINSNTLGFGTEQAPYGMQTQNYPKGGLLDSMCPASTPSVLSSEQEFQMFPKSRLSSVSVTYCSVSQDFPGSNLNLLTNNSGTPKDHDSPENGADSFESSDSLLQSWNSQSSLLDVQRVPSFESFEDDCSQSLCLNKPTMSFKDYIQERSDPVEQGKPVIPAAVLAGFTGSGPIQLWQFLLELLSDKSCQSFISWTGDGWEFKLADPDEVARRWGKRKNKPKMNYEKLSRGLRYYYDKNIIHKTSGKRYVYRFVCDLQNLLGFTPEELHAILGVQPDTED
Particulars: protein: recombinant; tags: N-terminal GST; dsDNA, one strand shown. In a few lines:
as §1

The target of a further assay is T9, SPDEF (Homo sapiens, UniProt O95238 1-335).
T9 sequence: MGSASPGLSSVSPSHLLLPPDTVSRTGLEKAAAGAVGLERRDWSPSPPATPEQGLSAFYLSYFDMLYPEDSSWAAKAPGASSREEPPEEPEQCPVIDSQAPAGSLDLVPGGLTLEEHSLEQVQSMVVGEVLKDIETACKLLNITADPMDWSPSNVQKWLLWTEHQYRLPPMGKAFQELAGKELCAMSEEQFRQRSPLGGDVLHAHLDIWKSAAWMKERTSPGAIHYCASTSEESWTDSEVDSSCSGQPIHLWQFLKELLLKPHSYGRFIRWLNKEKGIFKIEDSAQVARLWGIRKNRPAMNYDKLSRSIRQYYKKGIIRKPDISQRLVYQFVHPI
Particulars: protein: recombinant; tags: N-terminal GST; dsDNA, one strand shown. In short, it runs like this: as §1

In the next assay the target is T10, ETV7 (Homo sapiens, UniProt Q9Y603 1-341).
T10 sequence: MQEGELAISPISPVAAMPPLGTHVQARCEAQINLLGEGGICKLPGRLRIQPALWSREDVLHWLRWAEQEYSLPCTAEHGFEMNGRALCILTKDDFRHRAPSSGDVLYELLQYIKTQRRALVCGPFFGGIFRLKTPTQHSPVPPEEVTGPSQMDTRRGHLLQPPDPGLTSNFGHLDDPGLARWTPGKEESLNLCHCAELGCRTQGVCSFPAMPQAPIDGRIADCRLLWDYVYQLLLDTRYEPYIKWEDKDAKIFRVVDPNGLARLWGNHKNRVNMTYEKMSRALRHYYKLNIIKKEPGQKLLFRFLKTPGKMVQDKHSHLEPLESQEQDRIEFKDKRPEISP
Particulars: protein: recombinant; tags: N-terminal GST; dsDNA, one strand shown. In short, it runs like this: as §1

The next assay addresses T11, ELF5 (Homo sapiens, UniProt Q9UKW6-2 1-255).
T11 sequence: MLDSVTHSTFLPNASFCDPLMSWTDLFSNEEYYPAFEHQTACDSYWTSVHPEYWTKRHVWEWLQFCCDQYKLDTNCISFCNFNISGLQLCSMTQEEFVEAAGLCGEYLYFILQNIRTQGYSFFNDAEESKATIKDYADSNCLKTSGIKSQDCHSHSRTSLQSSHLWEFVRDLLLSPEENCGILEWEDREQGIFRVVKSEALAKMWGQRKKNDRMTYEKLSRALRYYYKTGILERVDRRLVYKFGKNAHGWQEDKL
Particulars: protein: recombinant; tags: N-terminal GST; dsDNA, one strand shown. In a few lines: as §1

The next assay has as its target T12, ETV3 (Homo sapiens, UniProt P41162-2 1-143).
T12 sequence: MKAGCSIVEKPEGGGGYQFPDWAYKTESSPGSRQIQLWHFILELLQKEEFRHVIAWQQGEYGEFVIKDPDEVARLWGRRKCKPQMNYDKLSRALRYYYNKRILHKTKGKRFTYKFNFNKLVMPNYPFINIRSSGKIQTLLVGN
Particulars: protein: recombinant; tags: N-terminal GST; dsDNA, one strand shown. In short, it runs like this: as §1

A further assay deals with ETV6 (Homo sapiens, UniProt P41212 1-452). Particulars: protein: recombinant; tags: N-terminal GST; dsDNA, one strand shown. In short, it runs like this:
as §1

Sequence of ETV1 (P50549 whole entry): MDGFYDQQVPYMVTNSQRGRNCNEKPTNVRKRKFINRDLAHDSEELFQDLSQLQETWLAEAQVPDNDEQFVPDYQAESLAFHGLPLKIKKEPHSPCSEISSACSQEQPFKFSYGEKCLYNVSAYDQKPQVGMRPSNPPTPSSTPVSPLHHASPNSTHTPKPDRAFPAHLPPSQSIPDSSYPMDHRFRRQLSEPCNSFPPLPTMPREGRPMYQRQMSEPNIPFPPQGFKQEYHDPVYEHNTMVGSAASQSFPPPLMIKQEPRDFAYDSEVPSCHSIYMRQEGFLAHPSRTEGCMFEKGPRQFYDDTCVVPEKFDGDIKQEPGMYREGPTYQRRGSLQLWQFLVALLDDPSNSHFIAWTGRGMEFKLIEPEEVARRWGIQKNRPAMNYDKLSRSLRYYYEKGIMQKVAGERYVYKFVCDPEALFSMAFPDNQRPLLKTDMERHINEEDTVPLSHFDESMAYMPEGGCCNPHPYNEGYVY
Sequence of ETV6 (P41212 whole entry): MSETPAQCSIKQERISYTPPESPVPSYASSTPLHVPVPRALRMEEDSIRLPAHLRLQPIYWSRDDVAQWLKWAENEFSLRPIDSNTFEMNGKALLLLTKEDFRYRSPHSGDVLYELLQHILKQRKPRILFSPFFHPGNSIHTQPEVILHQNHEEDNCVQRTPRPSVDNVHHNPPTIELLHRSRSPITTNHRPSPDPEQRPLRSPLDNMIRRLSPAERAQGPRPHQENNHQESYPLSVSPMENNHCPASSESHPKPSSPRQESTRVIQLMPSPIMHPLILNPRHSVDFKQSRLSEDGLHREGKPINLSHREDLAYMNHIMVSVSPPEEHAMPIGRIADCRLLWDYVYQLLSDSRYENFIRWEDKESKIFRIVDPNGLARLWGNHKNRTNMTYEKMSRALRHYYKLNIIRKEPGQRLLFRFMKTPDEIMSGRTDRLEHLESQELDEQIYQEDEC
Sequence of CRX (O43186 whole entry): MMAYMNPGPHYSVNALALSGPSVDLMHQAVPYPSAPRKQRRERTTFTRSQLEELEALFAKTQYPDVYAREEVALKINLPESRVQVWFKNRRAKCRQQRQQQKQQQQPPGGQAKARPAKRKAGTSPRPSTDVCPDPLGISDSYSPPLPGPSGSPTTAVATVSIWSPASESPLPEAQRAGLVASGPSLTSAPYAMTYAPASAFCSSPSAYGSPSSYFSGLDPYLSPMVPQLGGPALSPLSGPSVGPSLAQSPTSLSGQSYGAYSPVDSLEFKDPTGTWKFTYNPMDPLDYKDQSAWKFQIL

As for GTTCTG, the binding signal with FEV was 1.03 fold enrichment (6-mer frequency, TF over GST control); with ETV5 it was 1.08 fold enrichment (6-mer frequency, TF over GST control); with HSF1 it was 1.84 fold enrichment (6-mer frequency, TF over GST control); with SPIC, 1.1 fold enrichment (6-mer frequency, TF over GST control); with ELF4, 1.14 fold enrichment (6-mer frequency, TF over GST control); in the assay with ELK4 it was 1.3 fold enrichment (6-mer frequency, TF over GST control). The binding signal in the assay with ETV2 was 1.09 fold enrichment (6-mer frequency, TF over GST control); in the assay with ELF3, 1.12 fold enrichment (6-mer frequency, TF over GST control); with CRX, 1.01 fold enrichment (6-mer frequency, TF over GST control); in the assay with ETV1, 1.1 fold enrichment (6-mer frequency, TF over GST control); with ERF, 1.12 fold enrichment (6-mer frequency, TF over GST control); with ETV3L it was 1.23 fold enrichment (6-mer frequency, TF over GST control). For the same sequence, the binding signal with ETS2 was 1.05 fold enrichment (6-mer frequency, TF over GST control); with SPDEF, 1 fold enrichment (6-mer frequency, TF over GST control); in the assay with ETV7, 1.07 fold enrichment (6-mer frequency, TF over GST control); in the assay with ELF5 it was 1.1 fold enrichment (6-mer frequency, TF over GST control); with ETV3 it was 1.13 fold enrichment (6-mer frequency, TF over GST control); with ETV6 it was 1.1 fold enrichment (6-mer frequency, TF over GST control).
